Results taken from PubChem BioAssay AID602449 (Sanford-Burnham Center for Chemical Genomics, 2012).
Where “and” joins values, the source holds several entries; their conditions need not be identical. Identical values can stand only once. The whole screen tested about 360,000 compounds, of which about 5,000 (1.4%) were called active.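 Rule for the calls: active = inhibition of 50% or more, scaled per plate between neutral and stimulator controls; inactive = the rest.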 What follows is part of a selection rich in actives, with near analogues and random picks from the rest. Some compounds were tested as several samples or in several runs, with calls that do not always agree.

experiment: mitochondrial permeability transition pore inhibitors, primary screen, biochemical, isolated mouse mitochondria, absorbance (AID 602449); settings: Ca2+ swelling absorbance, 30 min, at 10 µM, stronger effect = higher value;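 note: 0% = DMSO wells given calcium and 100% = 1 mM EGTA wells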

Compound | inhibition
C/C(CC(=O)Nc1cccc(C(F)(F)F)c1)=N\NC(=O)C(=O)NCC(C)C | -0.9% (inactive)
N#Cc1ccc(C(=O)Nc2nc(-c3cccs3)c(C(=O)C(F)(F)F)s2)cc1 | 87.5% (active)
CC/C(O)=C1\C(=O)CC(C)(C)CC1=NCCc1nc2ccccc2[nH]1 | -1.5% (inactive)
O=S(=O)(Nc1ccccc1Br)c1cccs1 | 1.3% (inactive)
COc1ccc(OCCNS(=O)(=O)Cc2ccccc2)cc1 | 0.9% (inactive)
CC(Nc1ccc([N+](=O)[O-])cc1[N+](=O)[O-])c1ccccc1 (configuration not stated) | 1% (inactive)
O=C1NC[C@H](CCCCN2C[C@H](Cc3ccccc3)N(Cc3ccccc3)C(=O)C2=O)N(CCc2ccc(O)cc2)C1=O | -0.9% (inactive)
Cc1ccc(NC(=O)OCCNC(=O)c2ccncc2)cc1 | -2.2% (inactive)
COc1ccc(/C=C2\CCCC3C2=NN(C(=O)c2scnc2C)C3c2ccc(OC)cc2)cc1 (configuration not stated) | -3.7% (inactive)
Cc1ccc(NC(=O)C(=O)NCC2CCN(C(=O)c3cccc([N+](=O)[O-])c3)CC2)cc1 | -2.2% (inactive)
N#C/C(=C(/O)Cc1cccc2ccccc12)c1nc2ccccc2s1 | 95.9% (active)
COc1ccc(NS(=O)(=O)c2ccc(Oc3c(C#N)cccc3C#N)cc2)cc1 | 91.6% (active)
CCC/C(C)=N\Nc1nc2c(c(=O)n(C)c(=O)n2C)n1C | 4.6% (inactive)
OC(c1ccccc1)(c1ccccc1)C1CCN(CCCOc2ccccc2)CC1 | 4.5% (inactive)
COc1ccc(CC(=O)N[C@@H](CCSC)c2nc3ccccc3[nH]2)cc1 | -1.3% (inactive)
CCOC(=O)Cc1csc(SCC(=O)NC(C)C23CC4CC(CC(C4)C2)C3)n1 (configuration not stated) | -0.5% (inactive)
O=C(NCCCc1ccccc1)C1CCC(CNc2c(N3CCCCC3)c(=O)c2=O)CC1 (configuration not stated) | 0.1% (inactive)
O=C(CN1CCN(c2ccccc2O)CC1)NC(=O)NCc1ccccc1 | 1.2% (inactive)
Cc1ccc(-c2csc(NC(=O)C3=COCCO3)n2)cc1C | 4.6% (inactive)
NS(=O)(=O)c1ccc(NC(=S)Nc2ccc(Br)c(Cl)c2)cc1 | 102% (active)
Cc1ccc(C(=O)NC23CC4CC(CC(C4)C2)C3)c(Cl)c1 | -0.2% (inactive)
CC1Sc2ccc(C(=O)NCc3ccccc3Cl)cc2NC1=O (configuration not stated) | -1% (inactive)
CC(=O)Nc1ccc(NS(=O)(=O)c2cc(C)sc2C)cc1 | 0.5% (inactive)
O=C(COC(=O)C1CC2C=CC1C2)Nc1ccccc1 (configuration not stated) | -0.1% (inactive)
COc1cc(NC(=O)c2ccccc2NS(=O)(=O)c2ccc(Cl)s2)cc(OC)c1 | 67% (active)

Compound | inhibition
COc1ccc(Cl)cc1C(=O)NNC(=S)NC1CCCC1 | -0.5% (inactive)
O=C(NCc1ccc(F)cc1)C(c1ccccc1)N(C(=O)c1csnn1)C1CC1 (configuration not stated) | 4.8% (inactive)
CCCNC(=O)c1ccccc1NC(=O)CSCc1ccc(OC)cc1 | 0% (inactive)
CCOc1ccc(S(=O)(=O)Nc2nccs2)cc1 | 0.5% (inactive)
O=C(NCCN1C(=O)S/C(=C\c2cccnc2)C1=O)c1cccc(OC(F)F)c1 | 2.4% (inactive)
CC1=CC(=C(C#N)c2nc3ccccc3s2)C=C(C)N1c1ccc(F)cc1F | 1.2% (inactive)
N#Cc1c(NC(=O)CCCN2C(=O)c3ccccc3C2=O)oc(-c2ccccc2)c1-c1ccccc1 | -0.2% (inactive)
COc1cc(OC)cc(C(=O)Nc2nnc(SCC(=O)NCC3CCCO3)s2)c1 (configuration not stated) | -0.7% (inactive)
CCOC(=O)C1CCCN(S(=O)(=O)c2ccc(-n3cnnn3)c(C)c2)C1 (configuration not stated) | 0.9% (inactive)
CC1(C(=O)NS(=O)(=O)c2cccs2)CCN1C(=O)Cc1ccc(-c2ccccc2)cc1 (configuration not stated) | 1.6% (inactive)
CN1CCN(CCNC(=O)Nc2ccc([N+](=O)[O-])cc2)CC1 | 93.8% (active)
Cc1cc(C)c2c(Cn3ccnc3)cc(=O)oc2c1 | -1.5% (inactive)
CC1C/C(=N/NC(=O)c2cccs2)CC(C)(C)C1 (configuration not stated) | -1% (inactive)
COc1ccc(NC(=S)Nc2ccc(S(N)(=O)=O)cc2)c(C)c1 | -2.1% (inactive)
O=C(CSCc1ccc(Br)cc1)Nc1ccc(S(=O)(=O)N2CCCCCC2)cc1 | 58.6% (active)
C/C(=N/NC(=O)c1cc(Cl)ccc1O)C12CC3CC(CC(C3)C1)C2 | 9.3% (inactive)
Cc1cc2cc3n(c2nn1)N=C(Cl)CC3 | 0.9% (inactive)
C/C(=N\N=C(N)N)c1ccc(Cl)cc1 | 2% (inactive)
FC(F)(F)Oc1ccc(NC(=S)NCc2ccccc2)cc1 | 77.1% (active)
O=C1CSC(=S)N1c1ccc(Cl)c(Cl)c1 | 2.2% (inactive)
COc1ccccc1CNC(=O)CCn1c(=O)sc2ccccc21 | 0.2% (inactive)
CC(C)(CNC(=O)Cc1ccc(Cl)cc1Cl)N1CCOCC1 | 1.9% (inactive)
CC(Sc1nnc(C2CC2)n1C1CC1)C(=O)Nc1ccc(C(N)=O)cc1 (configuration not stated) | 0.5% (inactive)
CN(C)Cc1c(C#N)c2ccccc2n1C | -1.4% (inactive)
COc1ccccc1CSc1ncc(-c2ccc([N+](=O)[O-])cc2)[nH]1 | 24.2% (inactive)

Compound | inhibition
CN(c1ccccc1)S(=O)(=O)c1cccc(NC(=O)Cc2c(F)cccc2Cl)c1 | 18.1% (inactive)
COc1ccc(C(C)C)cc1S(=O)(=O)Nc1ncn[nH]1 | -0.4% (inactive)
CC(=O)OC1CCC2C3CCC4=C(CC(F)C(=O)C4)C3CCC12C (configuration not stated) | 1.6% (inactive)
O=C1CCC(C(=O)OCC(=O)Nc2ccc(OC(F)F)cc2)=NN1 | -0.6% (inactive)
COC(=O)c1ccc(Sc2ccc(F)cc2)c(N)c1 | -3% (inactive)
O=C(NCc1ccccc1Cl)NC(=O)c1csc([N+](=O)[O-])c1 | 1% (inactive)
O=C(CCCN1C(=O)C2C3C=CC(C3)C2C1=O)N1CCN(c2ccccc2)CC1 (configuration not stated) | -1.6% (inactive)
Cc1c(C)n2c(SCC(=O)NC3CCCC3)nnc2[nH]c1=O | -1.2% (inactive)
Cc1cc(C(=O)NC2CCN(Cc3ccccc3)CC2)n[nH]1 | -1.6% (inactive)
Cc1ccc(Sc2ccc(NC(=O)c3ccc(F)cc3)cc2C#N)cc1 | 72.3% (active)
O=C(CCN1C(=O)COc2ccccc21)NCCCN1CCN(c2ccc(F)cc2)CC1 | -0.5% (inactive)
O=C(C[C@H]1C[C@@H]2c3cc(NC(=O)C4CCC4)ccc3O[C@@H]2[C@H](CO)O1)NC1CCCCC1 | -0.5% (inactive)
COC(C[C@H](O)CC(=O)COCc1ccccc1)OC | -0.4% (inactive)
CC(=O)c1cccc(OCc2cc(C(=O)NC(C)Cc3cccnc3)no2)c1 (configuration not stated) | 0% (inactive)
Cc1nc2c(OCc3ccc(Cl)cc3Cl)cccn2c1N(C)CC1CC1 | 82.3% (active)
CCC(=O)N1CCc2cc(S(=O)(=O)CCC(=O)N3CCN(c4ccccc4F)CC3)ccc21 | 0.5% (inactive)
COc1ccccc1CNc1nc(Nc2ccccc2Cl)c2sccc2n1 | 74.5% (active)
O=C(Nc1cccc(F)c1)c1coc(=O)c(Br)c1 | 92.1% (active)
COc1ccc(C)cc1S(=O)(=O)N(CC(=O)Nc1cccc([N+](=O)[O-])c1)c1ccc(C)cc1 | 0.7% (inactive)
CCOc1cc(-c2nc3cc(C)ccn3c2NCC2CCCO2)ccc1O (configuration not stated) | -0.2% (inactive)
Cc1cc(OCCCC(=O)Nc2cc(S(=O)(=O)N3CCOCC3)ccc2N2CCOCC2)ccc1Cl | 0.2% (inactive)
CCCC(C)C(=O)OCC(=O)Nc1c(Br)cc(C)cc1Br (configuration not stated) | -0.2% (inactive)
COc1ccc(C(=O)NC2(C(F)(F)F)NC(=O)N(CCCc3ccccc3)C2=O)c(OC)c1OC (configuration not stated) | 11.9% (inactive)
O=C(NCCc1ccccc1)c1ccc2c(c1)N(Cc1ccccc1)CCS2 | 0.6% (inactive)
O=c1[nH]c(/C=C/c2cccc(Br)c2)nc2ccccc12 | 2.1% (inactive)

Compound | inhibition
N#CCCN(C(=O)Nc1ccc(Cl)c(Cl)c1)C1CCCCC1 | 20.5% (inactive)
Cc1ccc(C)c(NC(=S)NCC(c2cccnc2)N2CCOCC2)c1 (configuration not stated) | -1.7% (inactive)
O=C(Cc1c(F)cccc1Cl)Nc1ncc([N+](=O)[O-])s1 | 61.9% (active)
COc1ccc(NC(=O)C(CC(C)C)NC(=O)C2CCC(C)CC2)cc1 (configuration not stated) | 0.1% (inactive)
Cc1nc(N2CCOCC2)c2c(C)c(C(=O)Nc3ccc(C(F)(F)F)cc3)sc2n1 | 72.5% (active)
Nc1ccc(OCC(O)C[n+]2ccc(CCS(=O)(=O)[O-])cc2)cc1 (configuration not stated) | -2.1% (inactive)
O=C(CCC(=O)N1CCCC1)Nc1ccc([N+](=O)[O-])cc1 | -1.4% (inactive)
CCc1ccc(NC(=O)Nc2ccncc2)cc1 | 63.6% (active)
CCOc1ncccc1C(=O)N(CC)CC(=O)Nc1ccc(NC(C)=O)cc1 | -0.1% (inactive)
COc1ccc(-c2nc3cc(C)ccn3c2NC2CCCCC2)cc1SC1CCCCC1 | 14.7% (inactive) and 55.4% (active)
Cc1ccc(C(=O)N/C(=C/c2cccnc2)C(=O)O)cc1 | 0.9% (inactive)
COc1cc(OC)cc(-c2c(-c3cccs3)c3cc(-c4ccc(OC)nc4)ccc3n2C)c1 | -0.4% (inactive)
COc1cccc(-c2cc3nc(NCc4ccccc4OC)n(C)c(=O)c3s2)c1 | 1.9% (inactive)
CC(C)(C)c1cc[n+](-c2[nH]c(=O)sc2/C=N/N=C(\[O-])c2ccccc2)cc1 | -1.9% (inactive)
CCOC(=O)c1ccc(NC(=O)Cn2cnc3cc(C)c(C)cc32)cc1 | 96.9% (active)
Cc1cc(C)cc(NC(=S)NCc2ccc(F)cc2)c1 | 50.1% (active)
O=C(c1cccc(N2CCCC2=O)c1)N1CCOCC1 | -0.5% (inactive)
COc1ccc(-c2nc3cnccn3c2NC2CCCCC2)cc1-c1cccc(Cl)c1 | 2% (inactive) and -0.2% (inactive)
COc1ccc(OC)c(C(O)c2ncc(-c3cccc(C(F)(F)F)c3)[nH]2)c1 (configuration not stated) | 1% (inactive)
CCN(CC)S(=O)(=O)c1ccc(N(C)Cc2cccc(OC)c2OC)nc1 | 3.9% (inactive)
CCOc1ccc(CN2CCN(Cc3ccon3)CC2CCO)cc1 (configuration not stated) | -1.1% (inactive)
Cc1cc(Cl)ccc1NC(=S)NCCCN1CCCC1=O | 0.5% (inactive)
